The results in this text go back to PubChem BioAssay (NCI).

The panel holds about 83,000 compounds, 20% with a hit somewhere; the sample as a whole holds those more often.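 Growth was measured after 48 h exposure to one concentration of compound in 96-well plates. Values under 10 count as active.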 Values without a mark were called inactive. The source made the active and inactive calls.

The test relates to MDA-MB-468 breast. The experiment in a line: NCI-60 one-dose screen, 48 h (100 = growth as untreated, 0 = no growth, -100 = all killed). The conditions noted are these: 10 µM unless noted.
Regarding `COC(=O)c1c2c(c(C)[n+]([O-])c1C)C(=O)C(NCc1ccc(OC)cc1)=CC2=O`, the growth was -6.29% (active). `Cc1[nH]c(-c2cc(N)ccc2Cl)c2c1C(=O)CCCC2`: the growth was -5.42% (active).

With `COc1ccc(-c2nc3sccn3c2/C=C/C(=O)c2c[nH]c3ccccc23)cc1`, the growth was 62.6%.

In the case of `O=C(c1cccc(C(=O)c2ccc3c4c(cccc24)C(=O)N(c2ccccc2)C3=O)c1)c1ccc2c3c(cccc13)C(=O)N(c1ccccc1)C2=O`, the growth was 91.3%. Next, `COc1ccc(/C(=C/c2cc(OC)c(OC)cc2[N+](=O)[O-])C(=O)O)cc1`: 111%; `CCN(C(=O)Nc1ccccc1Cl)c1ccccc1`: 97.4%. Next, `Cc1cc(Nc2ccc(Cl)c(Cl)c2)nc(N)n1`: 54.5%.

Regarding `O=C(c1ccc(O)cc1)C1[C@H](c2ccc(Cl)cc2)[C@@H](c2ccccc2)NC12C(=O)Nc1ccc(Cl)cc12` (some centres not stated), the growth was 39.4%. For `CO[C@@]12C=C[C@@]34CCC(=O)N3c3ccccc3[C@@H](O1)C4C2` the value was 108%; for `CCCCCC(=O)Oc1ccc(/C(=C(\C)c2ccccc2)c2ccc(OCCN(CC)CC)cc2)cc1`, 61.5%. For `O=C(Nc1ccccc1CNc1nc(Nc2ccc(OCCN3CCCC3)cc2)ncc1Cl)NC1CCCCC1` the value was 89.4%; for `Cc1cc(=O)n2nnc3cc(C(F)(F)F)ccc3n12`, 122%; for `Oc1cccc2ccc(-c3nnc(SCc4ccc(O)c5ncccc45)o3)nc12`, 0.74% (active).

Turning to `Cc1ccc(S(=O)(=O)n2cc(C(=O)C(=O)N3CCOCC3)c3ccccc32)cc1`, the growth was 90.4%. For `N#CN1CC[C@H](C(=O)Nc2ncc(-c3ccccc3)s2)C1` the value was -49.9% (active); for `C=CC(C)(O)CC/C=C(\CO)C(=O)OC1C(C)OC(O[C@](C)(C=C)CC/C=C(\CO)C(=O)O[C@H]2C[C@@]3(C(=O)OC4OC(CO)C(O)C(O)C4OC4OC(C)C(OC5OC(CO)C(O)C5O)C(OC5OC(CO)C(O)C(O)C5O)C4O)C(CC2(C)C)C2=CCC4[C@@]5(C)CC[C@H](OC6OC(COC7OC(C)C(O)C(O)C7OC7OCC(O)C(O)C7O)C(O)C(O)C6NC(C)=O)C(C)(C)C5CC[C@@]4(C)[C@]2(C)C[C@H]3O)C(O)C1O` (some centres not stated), 19.9%.

Take `COc1c(Cl)ccc2c(-c3nc4cc(Cl)c(F)cc4s3)cc(=O)oc12`: the growth was 80%. For `CN(C)CCNc1nc2ccccc2c2c(=O)c3ccccc3sc12` the value was -23.6% (active); for `O=C(/C(=C/c1ccc([N+](=O)[O-])cc1)SCc1ccc(F)cc1)c1ccc(Cl)cc1`, 76.4%. For `C=C1CC/C=C(\C)C(=O)C[C@@H]2[C@@H]1CC2(C)C` the value was 79.1%; for `CC(=O)CC(c1ccc([N+](=O)[O-])cc1)c1c(O)c2ccccc2oc1=O` (configuration not stated), 104%; for `[O-]/[N+](=C\C=C\c1ccccc1)c1ccccc1`, 113%. Next, `C=C(C)[C@@H]1CC[C@]2(C(=O)OCCOCCOCC[P+](c3ccccc3)(c3ccccc3)c3ccccc3)CC[C@]3(C)[C@H](CC[C@@H]4[C@@]5(C)CC[C@H](OC(C)=O)C(C)(C)[C@@H]5CC[C@]43C)[C@@H]12`: -76.5% (active); `Cc1ccc(-c2nc(N3CCN(C(=O)Nc4ccc(Cl)c(C(F)(F)F)c4)CC3)c3ccccc3n2)cc1`: 77.2%. As for `CCC1CCc2nc3sc(C(=O)Nc4ccccc4C)c(N)c3cc2C1` (configuration not stated), the growth was -0.179% (active). As for `CC1(C)C=Cc2cc(/C(N)=N/C(N)=N/c3nc4ccccc4s3)ccc2O1`, the growth is 74.1%. For `O=C(Nc1ccc2c(ccn2Cc2ccccn2)c1)c1ccnnc1` the value was 89.7%.
